The whole screen tested about 48,000 compounds, of which about 13,000 (27%) showed an effect of 50% or more. Some of the results follow.
Each compound was assayed on Wolbachia pipientis (assay: Anti-Wolbachia Cell-Based Screen). Conditions: 5 µM.
Type: functional
Design: scale not given: in the data most compounds retested in dose-response had high values

Compound	Percent Effect [%]
Cc1nn(C)c(C)c1CC(=O)N1CCCC(n2ccnc2)C1 (stereo unspecified)	-6.925
COc1cc(CN(C)C(=O)NCc2cccc3c2OCO3)ccc1SC	-31.12
OC[C@@H]1CCCN1c1ccc(-c2nc(COc3ccccc3)no2)cn1	-5.727
COCc1nnc(C(=O)N(C)Cc2cnc3ccccn23)o1	-16.21
CCN1CC2(CC1=O)CN(C(C)=O)CCN(S(C)(=O)=O)C2 (stereo unspecified)	-3.303
COC(=O)C(C)(C)NC(=O)C1CC(=O)N(CC(F)(F)F)C1 (stereo unspecified)	83.67
CNc1cc(C)nc(N2CCC3(CC2)[C@H](O)C[C@@H]3OCCN(C)C)n1	-28.04
O=C(CNc1ccc(OC2CCOC2)cc1)NCc1ccco1 (stereo unspecified)	104.1
Cc1cc(-c2cccc(C(=O)O)c2)nc(C2CCN(C(C)C)CC2)n1	102.4
COc1cc2c(c(OC)c1OC)CCN(CCn1nc(C)cc1C)CC2	72.3
CCCn1ncc(C(=O)N2CCN(C3CCCC3)CC2)c1C	4.008
COCc1nc(Cn2c(C)cc(C(F)(F)F)cc2=O)no1	116.4
Cc1ncc(CN2Cc3ccccc3O[C@]3(CC[C@H](CO)CC3)C2)cn1.Cl	-8.047
CN(C)Cc1cnc2n1CCN(C(=O)Cc1ccsc1)CC2.O=C(O)C(F)(F)F	-7.652
CN(CCC(F)(F)F)C(=O)[C@H]1CSCN1C(=O)OC(C)(C)C	-7.919
CCN1CCOCC12CCN(C(=O)C1CCC1)CC2.O=C(O)C(F)(F)F	107.9
Cc1c(NCC(C)(C)C)cccc1C(=O)NCc1ncnn1C	-8.622
CCO[C@@H]1CC[C@H]2[C@H]1OCCN2S(=O)(=O)c1cn(C)cn1	-10.77
O=C(NCC1COCc2c(-c3cccnc3)nnn2C1)c1cccs1.O=C(O)C(F)(F)F (stereo unspecified)	-12.79
CN(C)[C@@H]1CCN(c2ncccn2)[C@H]1Cc1ccncc1.O=C(O)C(F)(F)F.O=C(O)C(F)(F)F	-8.933
COc1ccccc1OCC(=O)NCC(O)(c1ccccc1)C1CC1 (stereo unspecified)	-11.16
Cc1ncc(CC(=O)N2CCCC(COc3ccccc3F)C2)c(=O)[nH]1 (stereo unspecified)	16.93
Cc1nccc(C2CN(Cc3ccc(-c4ccccc4C(=O)O)o3)C2)n1	137.2
CC(C)CCN1CC2(CCN(C(=O)C3(C)CCCCO3)CC2)OC1=O (stereo unspecified)	-6.368
CCNC(=O)NC(=O)CSC(C)c1c(F)cccc1F (stereo unspecified)	4.576
Cc1nc(CC(=O)N2CCC3(CC2)CC(=O)N(CC2CCCO2)C3)cs1 (stereo unspecified)	8.939

Compound	Percent Effect [%]
CCNC(=O)c1cc(OC)c2cc(F)cc(C)c2n1	114.2
Cl.c1cc(CNCc2ccnc(N3CCOCC3)c2)c2c(c1)OCO2	16.56
CS(=O)(=O)CC1CCCN(C(=O)Cn2cccc(C(F)(F)F)c2=O)C1 (stereo unspecified)	2.203
Cc1nc(CN2CCC3(CC2)NC(=O)CC3c2cccnc2)cs1 (stereo unspecified)	101
CCC(Sc1ncc(CO)n1C)c1ccccc1 (stereo unspecified)	5.427
Cc1ccc(C(=O)Nc2ccccc2F)n1C	94.36
CC(C)(CO)CCCNC(=O)NC1(c2cccc(F)c2)CC1	104.1
COC[C@@]12CCO[C@@H]1CCN(C(=O)COc1ccccc1OC)C2	3.153
COCC(=O)N1CCC(c2nc3ccc(-c4ccccc4)cn3n2)CC1	4.971
Cc1ccc(-c2cc(N)c(=O)n(CC(=O)NCC3CCCCC3)n2)s1	-12.04
CC(C)CCC1=NC2(CCN(C(=O)CN3CCCC3=O)CC2)C(=O)N1	0.2617
Cc1noc(C)c1CN1C[C@@H](C(=O)O)[C@H](c2ccccn2)C1	-12.63
CCOC(=O)N1CCN(C(=O)C(C)n2ccnc2C(C)C)CC1 (stereo unspecified)	-18.05
O=C(Cc1ccco1)N1C[C@H]2CCC[C@@]2(COCc2cccnc2)C1	-4.256
CCc1ncncc1C(=O)N1CCOC(c2nc(C)n[nH]2)C1 (stereo unspecified)	2.402
COc1ccc(CN(Cc2ccco2)Cc2[nH]cnc2C)c(OC)c1.O=C(O)CC(O)(CC(=O)O)C(=O)O	111.9
CN(Cc1cccnc1)c1nccc(N2CCN[C@H]3CS(=O)(=O)C[C@H]32)n1	-2.359
CCN(CC)S(=O)(=O)c1cccc(C(=O)N(C)Cc2ccsc2)c1	98.21
CN(C)C[C@@H]1CN(C(=O)Cc2ccccc2)C[C@@H]1CO	-32.78
CNC(=O)N1CC[C@H]2N(C)CC[C@@]2(C(=O)Nc2ccccc2)CC1	2.294
Cc1noc(C)c1CN1C[C@H](OCC2CCN(C)CC2)[C@H]2COC[C@H]21.O=C(O)C(F)(F)F.O=C(O)C(F)(F)F	122.2
CC(c1cccc(-c2cn(Cc3ccoc3)nn2)c1)N(C)C (stereo unspecified)	-9.392
COCCN1CC(C(=O)NCc2ccnc(-n3cccn3)c2)CC1=O (stereo unspecified)	-1.182
Cc1cc(N2CCCC(N(C)C)C2)n2nccc2n1 (stereo unspecified)	14.85
OCC(O)CSCc1cc(Cl)ccc1Cl (stereo unspecified)	-6.234

Reference: ChEMBL document CHEMBL3988442, “University of Dundee, Small-Polar-MMV Screening Library” (2021)
